Results filed as inconclusive are left out. Active and inactive are the calls of the source. Rule for the calls, unless noted: active = hit-call score of the fitted dose curve at least 0.9, where 1 is the maximum; inactive = score below 0.9.
Key:
[1] = ACEA_ER_80hr: ACEA Biosciences xCELLigence Real-Time Cell Analysis on Estrogen Receptor Agonism for Proliferation (AID 2282667; active = hit-call score of the fitted dose curve at least 0.9, where 1 is the maximum); details: T47D proliferation, impedance (xCELLigence), 80 h
Summary of the method: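 Estrogen-driven proliferation is captured as electrode impedance in T47D cells 80 h after compound addition. Test articles ran at 8 concentrations, 1:4 dilutions from 100 uM final, in two replicate plates.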

[2] = APR_HepG2_CellCycleArrest_24hr: Apredica 24-hour HepG2 Assay for Cell Cycle Arrest (AID 2282905); details: imaging, actives raise or lower the signal;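 note: cell cycle arrest scored as ratio of 2N to 4N nuclear DNA content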
Summary of the method: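 Compounds at 0.39–200 uM (0.5% DMSO) for 24 h, then fixed and Hoechst 33342 stained. Cell-cycle analysis of nuclear DNA content by high-content imaging, fitted bidirectionally versus DMSO.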

[3] = APR_HepG2_NuclearSize_24hr: Apredica 24-hour HepG2 Assay for Nuclear Size (AID 2282907); details: high-content imaging, actives raise or lower the signal
Summary of the method: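 HepG2 cells exposed 24 h to compounds at 0.39–200 uM (0.5% DMSO), fixed, Hoechst 33342 stained and imaged at 20x; nuclear diameter measured by automated image analysis, fitted bidirectionally against DMSO controls.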

[4] = APR_HepG2_CellLoss_24hr: Apredica 24-hour HepG2 Assay for Cell Loss (AID 2282908); details: high-content imaging;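 for AC50: fit in both directions so a hit may be cell loss or gain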
Summary of the method: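 HepG2 cells exposed 24 hr to 0.39–200 uM compound in duplicate at 0.5% v/v final DMSO. Cells fixed in 3.7% formaldehyde and Hoechst 33342-stained. Cell number came from nuclear imaging at 20x. Bidirectional fit versus DMSO.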

[5] = APR_HepG2_MicrotubuleCSK_24hr: Apredica 24-hour HepG2 Assay for Microtubule CSK Stabilty (AID 2282909); details: HepG2 microtubule cytoskeleton imaging, actives raise or lower the signal
Summary of the method: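 HepG2 cells were treated 24 hr with compound at 0.39–200 uM in duplicate (0.5% DMSO final), then fixed and permeabilized. Alpha-tubulin immunofluorescence was imaged by high-content microscopy, with bidirectional fitting against DMSO and taxol as positive control.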

[6] = APR_HepG2_MitoticArrest_24hr: Apredica 24-hour HepG2 Assay for Mitotic Arrest (AID 2282910); details: high-content imaging, actives raise or lower the signal
Summary of the method: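 HepG2 cells, 24 h exposure at 0.39-200 uM (10 concentrations, duplicate, 0.5% DMSO). Fixed, stained for phospho-histone H3 with Hoechst; imaged by high-content microscopy, bidirectional fit versus DMSO.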

[7] = APR_HepG2_MitoMembPot_24hr: Apredica 24-hour HepG2 Assay for Mitochondrial Membrane Potential (AID 2282911); details: imaging, actives raise or lower the signal
Summary of the method: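 Mitochondrial dye uptake (MitoTracker Red CMXRos, 250 nM, 30 min pre-fixation) in HepG2 after 24 hr compound exposure, 0.39–200 uM; ArrayScan images at 20x, activity fitted in both directions relative to DMSO.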

[8] = APR_HepG2_MitoMass_24hr: Apredica 24-hour HepG2 Assay for Mitochondrial Mass (AID 2282912); details: high-content imaging, actives raise or lower the signal
Summary of the method: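 HepG2 cells exposed 24 hr to 0.39–200 uM compound, 0.5% v/v DMSO, in duplicate. Stained before fixation with 250 nM MitoTracker Red CMXRos for 30 min, then imaged at 20x with Hoechst nuclei. Fitted in both directions against DMSO.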

[9] = APR_HepG2_CellCycleArrest_72hr: Apredica 72-hour HepG2 Assay for Cell Cycle Arrest (AID 2282914); details: high-content imaging, actives raise or lower the signal
Summary of the method: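 Using multiplexed high-content imaging, HepG2 nuclei stained with Hoechst 33342 (2 ug/mL) were analysed for DNA content after fixation and permeabilization. Treatment lasted 72 hr across 0.39–200 uM in duplicate with final DMSO 0.5% v/v; DMSO served as negative control.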

[10] = APR_HepG2_CellLoss_72hr: Apredica 72-hour HepG2 Assay for Cell Loss (AID 2282915); details: high-content imaging
Summary of the method: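 HepG2 cells exposed 72 h to compound at 0.39–200 uM (10 concentrations, duplicate) in 0.5% DMSO. Fixed with 3.7% formaldehyde and Hoechst 33342-stained. Imaged at 20x; nuclear count gives cell number, fitted bidirectionally versus DMSO.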

[11] = APR_HepG2_P-H2AX_72hr: Apredica 72-hour HepG2 Assay for H2AX Phosphorylation (AID 2282916); details: imaging, actives raise or lower the signal;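 note: phospho-histone H2A.x immunostain intensity per cell marking DNA damage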
Summary of the method: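 HepG2 cells treated 72 h at 0.39–200 uM, 0.5% DMSO final, duplicates. Formaldehyde-fixed, Triton-permeabilised, immunostained for phospho-H2A.x with Hoechst; fluorescence imaged at 20x, bidirectional fit versus DMSO.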

[12] = APR_HepG2_MitoMembPot_72hr: Apredica 72-hour HepG2 Assay for Mitochondrial Membrane Potential (AID 2282917); details: imaging, actives raise or lower the signal
Summary of the method: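 HepG2 cells dosed 72 hr with compound at 0.39–200 uM in duplicate, 0.5% v/v DMSO final. Mitochondria stained with 250 nM MitoTracker Red CMXRos for 30 min before formaldehyde fixation, imaged by high-content fluorescence; bidirectional fit versus DMSO.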

[13] = APR_HepG2_MitoticArrest_72hr: Apredica 72-hour HepG2 Assay for Mitotic Arrest (AID 2282918); details: high-content imaging, actives raise or lower the signal
Summary of the method: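 Using high-content imaging of fixed HepG2 cells, phospho-histone H3 signal was measured following a 72 hr incubation with ten-point compound dilutions up to 200 uM. DMSO served as the negative control and baseline for bidirectional curve fitting.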

[14] = APR_HepG2_MicrotubuleCSK_72hr: Apredica 72-hour HepG2 Assay for Microtubule CSK Stabilty (AID 2282919); details: HepG2 microtubule cytoskeleton, high-content imaging, actives raise or lower the signal
Summary of the method: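 HepG2 cells were exposed 72 hr to compound at 0.39–200 uM in duplicate (0.5% DMSO final), then fixed and permeabilized. Alpha-tubulin immunofluorescence was imaged by high-content microscopy, with bidirectional fitting against DMSO and taxol as positive control.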

[15] = APR_HepG2_P-H2AX_24hr: Apredica 24-hour HepG2 Assay for H2AX Phosphorylation (AID 2282920); details: high-content imaging, actives raise or lower the signal
Summary of the method: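 Human HepG2 liver cells, treated 24 hr with test chemicals (0.39–200 uM, final DMSO 0.5% v/v), are fixed and co-stained for phospho-H2A.x and c-Jun with Hoechst. Imaged intensity is fitted in both directions against DMSO controls.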

[16] = APR_HepG2_StressKinase_72hr: Apredica 72-hour HepG2 Assay for Stress Kinase (AID 2282921); details: HepG2 stress kinase (phospho-c-Jun) imaging, actives raise or lower the signal
Summary of the method: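 HepG2 cells treated 72 hr with 0.39–200 uM compound, 0.5% v/v DMSO, duplicate wells. After formaldehyde fixation and Triton permeabilization, stained with anti-phospho-c-Jun (1:500) and Cy3 secondary, imaged at 20x. Fitted in both directions against DMSO.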

[17] = APR_HepG2_StressKinase_24hr: Apredica 24-hour HepG2 Assay for Stress Kinase (AID 2282922); details: HepG2 stress kinase (phospho-c-Jun) imaging, actives raise or lower the signal
Summary of the method: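 HepG2 cells exposed 24 h to 0.39–200 uM compound in duplicate (0.5% v/v DMSO final). Cells fixed in 3.7% formaldehyde, permeabilized and immunostained for phospho-c-Jun; read by high-content fluorescence imaging, fitted bidirectionally against DMSO.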

[18] = APR_HepG2_MitoMass_72hr: Apredica 72-hour HepG2 Assay for Mitochondrial Mass (AID 2282924); details: high-content imaging, actives raise or lower the signal;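 note: MitoTracker Red CMXRos stain intensity per cell imaged as mitochondrial mass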
Summary of the method: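 HepG2 cells dosed 72 hr at 0.39–200 uM (0.5% DMSO), in duplicate. MitoTracker Red CMXRos 250 nM loaded 30 min before formaldehyde fixation; high-content fluorescence imaging, bidirectional fit versus DMSO.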

[19] = APR_HepG2_p53Act_24hr: Apredica 24-hour HepG2 Assay for p53 Activation (AID 2282913); details: high-content imaging, actives raise or lower the signal;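 note: p53 protein immunofluorescence averaged per cell in HepG2 with Hoechst nuclei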
Summary of the method: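 Following 24 hr dosing of HepG2 at 0.39–200 uM, the cells undergo formaldehyde fixation, Triton permeabilization and multiplexed antibody labeling that includes p53 (Cy5). Signal from the imaging is referenced to DMSO solvent controls.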

[20] = APR_HepG2_p53Act_72hr: Apredica 72-hour HepG2 Assay for p53 Activation (AID 2282923); details: high-content imaging, actives raise or lower the signal;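 note: average cellular p53 protein immunofluorescence intensity in HepG2 cells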
Summary of the method: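 HepG2 cells exposed 72 h to 0.39–200 uM in 0.5% DMSO, duplicates. Fixed, permeabilized cells immunostained for p53 (Cy5) with Hoechst; imaged at 20x, fluorescence analyzed bidirectionally against DMSO.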

Measured: AC50

c1ccc2c(c1)-c1cccc3c1c-2cc1ccccc13
active: [4] 5.87 µM | [6] 15.5 µM | [7] 70.4 µM | [8] 8.67 µM | [9] 2.38 µM | [10] 7.58 µM | [11] 0.0391 µM | [18] 0.0391 µM
inactive: [1] | [2] | [3] | [5] | [12] | [13] | [14] | [15] | [16] | [17]

O=C(O)c1ccc2c(c1)nc(C(=O)NC1CCN(C3CC3)CC1)n2Cc1cc(-c2ccc(Cl)s2)on1
inactive: [1] | [2] | [3] | [4] | [5] | [6] | [7] | [8] | [19] | [9] | [10] | [11] | [12] | [13] | [14] | [15] | [17] | [20] | [18]

C=CN1CCCC1=O
inactive: [1] | [2] | [3] | [4] | [5] | [6] | [7] | [8] | [19] | [9] | [10] | [11] | [12] | [13] | [14] | [15] | [17] | [20] | [18]

CCCC(CCC)C(=O)O
inactive: [1] | [2] | [3] | [4] | [5] | [6] | [7] | [8] | [9] | [10] | [11] | [12] | [13] | [14] | [15] | [16] | [17] | [18]

c1ccc(C(O[C@@H]2CCCN(CCc3ccc4c(c3)OCO4)C2)c2ccccc2)cc1
active: [2] 83.5 µM | [4] 99.9 µM | [5] 88.3 µM | [6] 96.3 µM | [8] 100 µM | [19] 103 µM | [10] 98.3 µM | [11] 96 µM | [13] 57.8 µM | [15] 103 µM | [20] 63.3 µM | [18] 99.7 µM
inactive: [1] | [3] | [7] | [9] | [12] | [14] | [17]

CC(=O)c1ccccc1
inactive: [1] | [2] | [3] | [4] | [5] | [6] | [7] | [8] | [19] | [9] | [10] | [11] | [12] | [13] | [14] | [15] | [17] | [20] | [18]

OCC(CO)(CO)CO
inactive: [1] | [2] | [3] | [4] | [5] | [6] | [7] | [8] | [9] | [10] | [11] | [12] | [13] | [14] | [15] | [16] | [17] | [18]

COS(C)(=O)=O
inactive: [1] | [2] | [3] | [4] | [5] | [6] | [7] | [8] | [9] | [10] | [11] | [12] | [13] | [14] | [15] | [17] | [18]

Nc1ccn([C@@H]2O[C@H](CO)[C@@H](O)[C@@H]2O)c(=O)n1
inactive: [1] | [5] | [6] | [7] | [12] | [14] | [17] | [18]
active: [2] 0.0387 µM | [3] 0.0391 µM | [4] 0.149 µM | [8] 0.0391 µM | [9] 0.0618 µM | [10] 0.0391 µM | [11] 0.202 µM | [13] 0.177 µM | [15] 0.0979 µM

Cc1nc(-c2ccccn2)ncc1C(=O)Nn1cc(C)c2cc(F)ccc21
active: [2] 99.5 µM | [4] 88.7 µM | [6] 101 µM | [7] 100 µM | [8] 108 µM | [9] 162 µM | [10] 55.3 µM | [13] 72.2 µM
inactive: [1] | [3] | [5] | [11] | [12] | [14] | [15] | [17] | [18]

C=CCc1cc(S(=O)(=O)c2ccc(O)c(CC=C)c2)ccc1O
active: [2] 32 µM | [4] 97.8 µM | [6] 51.5 µM | [8] 52.7 µM | [9] 33.7 µM | [10] 73.2 µM | [11] 53.2 µM | [13] 71.3 µM | [15] 77.5 µM | [18] 58.5 µM
inactive: [1] | [3] | [5] | [7] | [12] | [14] | [17]

CC[C@H](C)C(=O)O[C@H]1C[C@H](O)C=C2C=C[C@H](C)[C@H](CC[C@@H](O)C[C@@H](O)CC(=O)O)[C@H]21
inactive: [1] | [2] | [3] | [4] | [5] | [6] | [7] | [8] | [9] | [10] | [11] | [12] | [13] | [14] | [15] | [17] | [18]

CC(C)c1nnc2ccc(-c3ocnc3-c3cc(F)ccc3F)cn12
active: [7] 0.0586 µM
inactive: [1] | [4] | [6] | [8] | [19] | [10] | [11] | [12] | [13] | [15] | [17] | [20] | [18]
